Sampled rows, rich in hits. Any-hit rate of the full collection: about 3%.
SARS PLpro yeast = blocks SARS-CoV papain-like protease in a yeast assay | S. cerevisiae expressing SARS-CoV PLpro, growth rescue | Potency, µM (series often up to 32.9 µM), without a hit: at the top dose activity, positive = growth rescue, most hits filed as activators | 330,000 tested, 0.19% active | AID 485353; calls by dose curve; also: 0% is about no effect; nearly all actives have a fitted effect of over 55% in size
Sm TGR block = blocks Schistosoma mansoni thioredoxin glutathione reductase; Q962Y6; purified TGR, DTNB reduction, TNB absorbance 405 nm; Potency, µM (titrated, usually from 114 µM), for the others: at the highest dose activity change, negative = inhibition, actives largely listed as inhibitors; 360,000 tested, 3% active; AID 485364; active = well fitted inhibition curve with a large enough effect; inconclusive = small, poorly fitted or top-dose-only effect; inactive = no such curve, though single readings can be large or run the other way; also: % is scaled to controls: 0 for no effect and ±100 for the full control effect; nearly all actives have a fitted effect of over 60% in size
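First, TGR (20 nM dispensed) and NADPH were mixed with compound. Second, a 15 min room-temperature incubation followed. Third, further NADPH and then DTNB were added to start the reaction. Finally, TNB absorbance was monitored kinetically.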
Active calls of the source: *; ? = inconclusive; nt = not tested or not shown. Potency is read from the fitted curve at half-maximal effect.

SMILES	SARS PLpro yeast	Sm TGR block
CN(CCOC(=O)/C=C/c1ccco1)Cc1ccccc1	0%	2.5µM*
COc1ccc(-c2cc(C(F)(F)F)n3ncc(C(=O)NCC4CCCO4)c3n2)cc1 (centres undefined)	0%	-7%
COc1cc(Cl)c(NC(=O)CCS(=O)(=O)c2cc3c(cc2Cl)NC(=O)CO3)c(OC)c1	nt	2%
O=[N+]([O-])c1cccnc1-n1cnc2ccccc21	4%	-31%
COc1ccc(S(=O)(=O)c2cn(CC(=O)Nc3cc(C)ccc3C)c3ccccc3c2=O)cc1	nt	-1%
COC(=O)c1ccc(C(C(=O)NC2CCCCC2)N(Cc2ccc(F)cc2)C(=O)Cc2cccs2)cc1 (centres undefined)	3%	-9%
C=CCc1ccccc1OCCSc1nc(-c2cccs2)nc2cc(=O)[nH]n12	nt	12%
COc1ccc(-c2nnc(SCC(=O)Nc3ccc(C)c(Cl)c3)nc2-c2ccc(OC)c(OC)c2)cc1OC	nt	0%
COc1cc(NS(=O)(=O)c2ccc(NC(=S)NC(=O)c3cccs3)cc2)nc(OC)n1	1%	22µM*
O=C(/C=C/c1ccco1)N1CCN(S(=O)(=O)c2ccccc2)CC1	-1%	nt
COc1ccc(NC2CC(=O)N(c3cccc([N+](=O)[O-])c3)C2=O)cc1 (centres undefined)	-3%	56µM*
O=C1c2ccccc2C(=O)N1OS(=O)(=O)c1ccc(F)cc1	-19%	0.71µM*
NS(=O)(=O)c1cccc(NC(=S)NC(=O)c2cccc([N+](=O)[O-])c2)c1	1%	16µM*
Cc1nc2ccc(NC(=S)NCc3ccccc3)cc2nc1C	0%	40µM*
Cc1cccc(N2CCN(C(=O)c3ccc4c(c3)OCCO4)CC2C)c1 (centres undefined)	0%	1%
COc1ccc(N2CCN(C(=O)c3cn(C4CCCCC4)c(=O)c4c3c3ccccc3n4C)CC2)cc1	nt	0%
O=C(O)c1ccc(CSc2nc3ccccc3c(=O)n2-c2ccccc2)cc1	9%	5%
O=C1/C(=C/c2ccco2)SC(=S)N1CC1CCCO1 (centres undefined)	-1%	20µM*
O=C(Nc1cccc(C(F)(F)F)c1)C1CCN(S(=O)(=O)c2cccc3nsnc23)CC1	nt	19%
CCOc1c(C=C(C#N)C#N)c2ccccc2n1CC	-15%	28µM*
Cc1ccc(C)c(NC(=O)N2CCc3cc(S(=O)(=O)N4CCC(C)CC4)ccc32)c1	nt	5%
O=C(Nc1ccccc1F)Nc1cccc2ccc(O)cc12	0%	32µM*
COc1ccc(NC(=O)c2cccc([N+](=O)[O-])c2)cc1	1%	6%
CC(C)(C)c1ccc(Oc2nc3ccccn3c(=O)c2/C=C(\C#N)c2nc3ccccc3[nH]2)cc1	nt	-2%
COc1ccc(OC)c(N2Cc3cc(C)c(C)cc3C2)c1	?	45µM*
SMILES	SARS PLpro yeast	Sm TGR block
Cc1ccc2ccc3cccc4ccc1c2c34	-1%	-3%
COc1ccc(NC(=O)C(=O)NCCc2csc3nc(-c4ccccc4C)nn23)cc1	nt	9%
Cc1ccc(Cl)cc1N1CCN(CCCNC(=O)C2COc3ccccc3C2)CC1 (centres undefined)	nt	-15%
O=S(=O)(NC(=S)NC1CCCCC1)c1ccccc1	-4%	?
Cc1ccc(NC(=O)c2cc(S(=O)(=O)N3CCCC3)cn2C)cc1C	2%	-5%
COC(=O)c1c(NC(=O)CN2C(=O)NC3(CCC(C)CC3)C2=O)sc2c1CCC2 (centres undefined)	-2%	-5%
CC1(C)CC(=O)C2=C(C1)OC(N)=C(C#N)C2c1ccc[nH]1 (centres undefined)	-4%	18µM*
Cc1ccc2occ(CN3CCN(c4ccccc4)CC3)c(=O)c2c1	0%	25µM*
CCc1cccc(C)c1NC(=O)C(CC)Sc1nc2ccncc2[nH]1 (centres undefined)	nt	2%
O=C(NCc1cccc(Cl)c1)c1ccc(NC(=O)N2CC3CCCN3c3ccccc32)cc1 (centres undefined)	nt	-2%
CCCN1CCN(c2ncnc3sc(C(=O)Nc4ccc(OC(F)(F)F)cc4)c(C)c23)CC1	nt	4%
O=C(C1=C[C@H](c2csc3ccccc23)C[C@H](OCCCCO)O1)N1CCN(Cc2ccccc2)CC1	-2%	18µM*
CC(C)Oc1cccc(C2CC(=O)Nc3cc4c(cc32)OCO4)c1 (centres undefined)	nt	3%
CCOC(=O)N1CCC2(CC1)C(C#N)=C(N)Oc1n[nH]c(C)c12	3%	2%
O=C(Cn1ncc2c3ccccc3n(Cc3ccc(F)cc3)c2c1=O)NCCCN1CCCCC1	nt	0%
Cc1ccc(N2CC(c3nnc(Cc4ccc(F)cc4Cl)o3)CC2=O)cc1 (centres undefined)	nt	-5%
Oc1c(C=Nc2ccccc2Cl)[nH]c2ccccc12	0%	50µM*
Cc1cc(NC(c2cccnc2)c2ccc3cccnc3c2O)no1 (centres undefined)	7.1µM*	0%
CCOC(=O)c1c(NC(=O)CSc2cn(CCNC(=O)c3ccccc3OC)c3ccccc23)sc2c1CCCC2	nt	-3%
COc1ccc(C/C(C)=N/NC(=S)Nc2ccccc2)cc1	11µM*	-8%
CC(=O)c1cccc(NC(=S)NC2CC2)c1	?	40µM*
Cc1c(C#N)c(NC(=O)CCl)n(Cc2ccccc2)c1C	0%	3.2µM*
COc1ccc(F)cc1S(=O)(=O)NCCc1c(C)[nH]c2c(Cl)cccc12	nt	-4%
Cc1ccc(-c2nc(CCNC(=O)C(=O)Nc3ccc(F)cc3F)cs2)cc1	nt	12%
COc1ccc(C[C@@H]2CN3C(=NC[C@@H]3C)N2C[C@H](C)NC(=O)c2ccc(C)c(Br)c2)cc1	-1%	22µM*
SMILES	SARS PLpro yeast	Sm TGR block
CCCCNC(=O)CCCCCNS(=O)(=O)c1ccc(Br)cc1	1%	-9%
COc1ccc(CN2CCCN(CC(=O)Nc3cc(C)ccc3C)S2(=O)=O)cc1	nt	-2%
CC(=O)Nc1ccc(N2C(=O)CC(Sc3nc4ccccc4s3)C2=O)cc1 (centres undefined)	-1%	nt
OC(COCc1cccs1)CN1CCCCCC1 (centres undefined)	10%	-31%
COc1ccc(C(C)=O)cc1CSc1nnnn1-c1ccc(O)cc1	0%	7.1µM*
Cc1ccc(NC(=O)C2CCN(S(=O)(=O)c3ccc4[nH]c(=O)ccc4c3)CC2)cc1C	nt	-1%
COc1ccc(S(=O)(=O)c2cnc3ccccc3n2)cc1	1%	?
CCOc1cccc(C2C(C(=O)c3ccco3)=C(O)C(=O)N2c2nnc(C)s2)c1 (centres undefined)	1%	?
O=C(/C=C/c1ccccc1)c1ccc2c(c1)OCCCCO2	-11%	6%
CC1=C(C(=O)OCc2ccc(C)cc2)C(c2ccccc2F)CC(=O)N1 (centres undefined)	nt	0%
CCOC(=O)/C(C#N)=C/c1cc2cc(C)c(C)cc2nc1Cl	-2%	-29%
OCCCc1ccc(O)c(O)c1	1%	3.5µM*
COc1ccccc1CNS(=O)(=O)c1cccs1	-3%	-14%
COc1cccc(C2C(C#N)=C(N)OC(C(C)(C)C)=C2C#N)c1 (centres undefined)	-7%	?
COc1cc2c(cc1OC)CN(C(=O)c1ccccc1C(=O)O)CC2	-1%	79µM*
O=C(NC1CC(=O)N(c2cccc(F)c2)C1)C1CCCC1 (centres undefined)	nt	4%
CC(C)N(C)C1CCN(S(=O)(=O)c2ccc3[nH]c(=O)ccc3c2)CC1	nt	50µM*
COc1ccccc1N1C(=O)[C@@H]2[C@H](C1=O)[C@H](C(=O)c1ccc(OC(C)=O)cc1)N1N=CC=C[C@@H]21	0%	16µM*
Cc1ccccc1NC(=O)C(=Cc1ccc(C(=O)O)cc1)C(=O)Nc1ccccc1C	0%	-8%
C/C=C(\C)C(=O)N[C@@H](C)CN1C2=NC[C@H](C(C)C)N2C[C@H]1Cc1ccc(OC)cc1	1%	5.6µM*

From PubChem
